Screening data: PubChem BioAssay, several laboratories
CASP6 VEID inh: human caspase-6 inhibitors, primary screen, biochemical, VEID-R110 fluorescence, single point, set 2; P55212; purified caspase-6, Z-VEID-R110 cleavage fluorescence; inhibition, % at 12.5 µM; hit rate 0.53% among 350,000;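 active = mean inhibition across replicates at least about 35%, with every replicate also reaching that limit, limit read from the data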;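 also: 0% = median of neutral control wells and 100% = no fluorescence left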
MBD2 DNA inh: inhibitors of MBD2 binding to methylated DNA, primary screen, biochemical, TR-FRET, DNA-binding domain, human; Methyl-CpG-binding domain protein 2 (Homo sapiens), Q9UBB5; MBD2 binding to methylated oligonucleotide; inhibition, % at 4.4 µM; hit rate 0.31% among 370,000; AID 686964, 2013; in the data active = inhibition above about 13%
Target sequence (Q9UBB5 whole entry, looked up, the tested form may be a part): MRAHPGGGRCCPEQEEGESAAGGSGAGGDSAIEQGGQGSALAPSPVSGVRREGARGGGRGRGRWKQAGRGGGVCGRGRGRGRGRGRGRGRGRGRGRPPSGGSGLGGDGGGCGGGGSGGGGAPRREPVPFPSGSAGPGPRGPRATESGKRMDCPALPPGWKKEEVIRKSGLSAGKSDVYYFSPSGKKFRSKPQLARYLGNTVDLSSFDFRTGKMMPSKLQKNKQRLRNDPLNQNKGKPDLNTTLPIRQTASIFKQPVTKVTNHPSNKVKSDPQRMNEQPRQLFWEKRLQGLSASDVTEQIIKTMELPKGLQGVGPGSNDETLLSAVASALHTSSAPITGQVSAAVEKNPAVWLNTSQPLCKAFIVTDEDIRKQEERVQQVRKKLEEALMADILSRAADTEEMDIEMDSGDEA
LEDGF integ inh: blockers of LEDGF/p75-dependent integrase strand transfer – biochemical, TR-FRET, high throughput, primary screen; HIV-1 integrase (with human LEDGF/p75); TR-FRET IN-LEDGF/p75 DNA integration, Eu/Cy5; inhibition, % at 3.7 µM; hit rate 0.64% among 370,000; AID 743269, 2014;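 active = inhibition above the screen-wide mean plus 3 SD, cut at about 13% in these data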;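 also: signal is the Cy5 over europium emission ratio at 671 and 618 nm; 0% = plate median of compound wells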
UHRF1 binding: UHRF1 methylated DNA binding inhibitors, primary screen, counter-screen for MBD2 inhibitor project, biochemical, TR-FRET, human UHRF1, single concentration. UHRF1 binding to methylated oligo. inhibition, % at 4.4 µM. hit rate 0.75% among 370,000. AID 687016, 2013; in the data active = inhibition above about 21%;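 also: UHRF1 SRA domain binding a hemimethylated CpG hairpin DNA probe; 0% = median of test compound wells and 100% = reference inhibitor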
* hit, by the source's call; x = no result given; ! = repeats disagree. Hits are enriched below; roughly 1.4% of the tested compounds scored in any of these assays.

SMILES | CASP6 VEID inh | MBD2 DNA inh | LEDGF integ inh | UHRF1 binding
CCOc1ccc(S(=O)(=O)N2CCCC(C(=O)NCC3CCCO3)C2)cc1Cl (configuration not stated) | -2 | -5 | -1 | 83*
O=C(OCc1nnc(-c2ccccc2)o1)c1ccc([N+](=O)[O-])o1 | -2 | 0 | -7 | 0
CN1OC[C@@H]2CN(C(=O)CCc3ccccc3)[C@H](c3ccccc3Br)C[C@@H]21 | -1 | -4 | 4 | 77*
COc1cc(/C=N/NC(=O)CC2C(=O)NN=C2C)ccc1O (configuration not stated) | 0 | 0 | 74* | -2
CC(=O)Nc1cccc2cc(O)ccc12 | 12 | 2 | 3 | 0
O=C(Nc1ccccc1)c1ccccc1NC(=O)c1ccccc1C(=O)O | -2 | -2 | -1 | 28*
O=C(N[C@H]1CC[C@@H](CCn2cc(C3(O)CCCC3)nn2)O[C@@H]1CO)C1CCOCC1 | 2 | x | x | x
O=[N+]([O-])c1ccc(N/N=C/c2cccc(O)c2O)c(S(=O)(=O)N2CCOCC2)c1 | 3 | -8 | 9 | -1
C[C@H]1COc2cc(N3CC[C@H](O)C3)ccc2S(=O)(=O)N1 | -3 | 2 | -5 | 62*
COc1ccccc1NC(=O)COC(=O)c1cc([N+](=O)[O-])ccc1N1CCCC1 | 5 | -2 | 0 | 35*
Cc1ccc(SCC(=O)c2ccc(CC(=O)O)s2)cc1 | 65* | -2 | 8 | 14
O=C(O)CN1C(=O)/C(=C\c2ccccc2OCc2ccc(Cl)cc2Cl)SC1=S | 52* | 2 | -2 | -2
O=C(C[C@H]1C[C@H]2c3cc(NC(=O)NC4CCCC4)ccc3O[C@H]2[C@H](CO)O1)NCc1ccc(Oc2ccccc2)cc1 | -2 | x | x | x
COc1ccc(S(=O)(=O)N2CCOCC2)cc1NC(=O)CN(C)Cc1c(F)cccc1Cl | -1 | 4 | 3 | 24*
CC(=O)N(C)c1ccc(NC(=O)Cc2cccs2)cc1 | 38* | -8 | 1 | -1
CNC[C@@H]1Oc2c(NC(=O)Nc3ccccc3)cccc2C(=O)N([C@H](C)CO)C[C@@H]1C | 0 | x | x | x
CC(C)(C)CC(C)(C)NCC(=O)Nc1c2c(nc3ccccc13)CCC2 | 2 | 4 | -1 | 27*
COc1cccc(S(=O)(=O)N2C[C@@H]3N[C@H](C2)C3c2ccc(-c3ccccc3C)cc2)c1 (some centres not stated) | 37*! | x | x | x
Cc1cccc(C(=O)OCC(=O)NCc2ccco2)c1 | 3 | 4 | -4 | 1
C[C@@H]1CN([C@@H](C)CO)S(=O)(=O)c2ccc(C3=CCCC3)cc2O[C@@H]1CN(C)S(=O)(=O)c1cn(C)cn1 | 1 | x | x | x
C[C@H](CO)N1C[C@H](C)[C@@H](CN(C)C(=O)Nc2cccc(F)c2)Oc2cc(C#CC3(O)CCCC3)ccc2S1(=O)=O | 0 | x | x | x
CCOC(=O)COc1c(C=O)cc(Br)cc1OC | x | 1 | 0 | 28*
CCOC(=O)c1[nH]c(C)c(C(=O)OC)c1C | -2 | 0 | -1 | 0
COc1cc2c(cc1OC)[C@H](Cc1ccc(O)cc1)NCC2 | 1 | 1 | 2 | 1
COc1cc(CCC(=O)Nc2ccc(C)c(S(=O)(=O)N(C)C)c2)cc(OC)c1OC | x | 8 | 0 | 21*
SMILES | CASP6 VEID inh | MBD2 DNA inh | LEDGF integ inh | UHRF1 binding
COc1ccc(S(=O)(=O)n2ccnc2)c2cccnc12 | x | -3 | 1 | 22*
C[C@@H]1CN([C@H](C)CO)C(=O)c2cc(/C=C/c3ccccc3)cnc2O[C@@H]1CN(C)C(=O)c1ccc2c(c1)OCO2 | 1 | x | x | x
C#CCOCCOCCOCCNc1nc(N2CCN(C(=O)[C@H](CCC(=O)O)n3cc(CN)nn3)CC2)nc(N2CCN(C(=O)[C@H](CCC(=O)O)n3cc([C@@H](N)[C@H](C)CC)nn3)CC2)n1 | -2 | 6 | 8 | 22*
NS(=O)(=O)c1cc(C(=O)NC2CCSc3ccccc32)ccc1Cl (configuration not stated) | 80* | 96* | 60* | 102*
O=C(COC(=O)C1CCCCC1)Nc1cc([N+](=O)[O-])ccc1F | -2 | 0 | -3 | -3
O=C(Nc1cccc(Cl)c1)N[C@H]1CC[C@H](CCNC(=O)C2CCCCC2)O[C@H]1CO | 2 | x | x | x
COc1cc(C2(c3ccc(O)c(OC)c3)C(=O)Nc3c(C)cc(Br)cc32)ccc1O | 9 | 0 | -3 | 31*
O=C(Nc1ccccc1)C(=O)Nc1ccccn1 | x | -4 | 3 | -1
CCC(=O)N[C@@H]1CC[C@H](CCNC(=O)Nc2ccc(F)cc2)O[C@@H]1CO | -1 | x | x | x
CN1C(=O)[C@H]2[C@@H](/C=C/c3ccccc3)N3C(=O)CN(Cc4ccccc4)C(=O)[C@@]3(C)[C@H]2C1=O | 0 | 3 | -5 | 4
Cc1cc(Br)ccc1SCC(=O)OCC(=O)NCc1ccco1 | 48* | 6 | 6 | 16
CCCCCN(C(=O)CCC(=O)OC(C)C(=O)NC1CCCCC1)c1c(N)n(CCCC)c(=O)[nH]c1=O (configuration not stated) | 43* | -6 | 0 | 3
COc1cccc2c(=O)n(CC(=O)N3CCC(C)CC3)ccc12 | 1 | -8 | 6 | 93*
COc1cccc(C#Cc2ccc3c(c2)O[C@@H](CN(C)C(=O)c2ccccn2)[C@@H](C)CN([C@H](C)CO)S3(=O)=O)c1 | 0 | 3 | -1 | 22*
CC(C)NC(=S)Nc1ccc2cn[nH]c2c1 | x | 8 | 1 | 23*
CC(C)(C)C(=O)Cn1ncc(Cl)c(Cl)c1=O | -2 | -3 | 3 | -2
CN(C)c1cccc2c1C(=O)c1ccccc1C2=O | 5 | -27 | -8 | -29
O=C(NCC[C@@H]1CC[C@@H](NC(=O)C2CCOCC2)[C@H](CO)O1)Nc1ccc(Cl)cc1 | -1 | x | x | x
CC[C@@]12C(=O)N(c3ccccc3)C(=O)N1[C@H](c1cccc(C)c1)[C@@H]1C(=O)N(Cc3ccccc3)C(=O)[C@@H]12 | 0 | 7 | 10 | 24*
Cc1cccc(N2CCN(C(=O)C3CCN(S(=O)(=O)N4CCOCC4)CC3)CC2C)c1 (configuration not stated) | -3 | 2 | 1 | 74*
C[C@@H]1CN([C@@H](C)CO)C(=O)c2cc(NS(=O)(=O)c3ccc(F)cc3)ccc2O[C@H]1CN(C)Cc1ccc2c(c1)OCO2 | -3 | x | x | x
N#Cc1c(NC(=O)c2ccco2)sc2c1CCC2 | 48* | 6 | 4 | 10
C[C@@H]1CN([C@H](C)CO)C(=O)c2cc(NS(=O)(=O)c3ccccc3)ccc2O[C@@H]1CN(C)C | -2 | x | x | x
O=C(C[C@H]1C=C[C@@H](NS(=O)(=O)c2ccc(F)cc2)[C@@H](CO)O1)NCc1ccncn1 | -4 | x | x | x
